# Data taken from PubChem BioAssay (NCATS).
# Results filed as inconclusive are left out. Entries that show only a call come without a potency. Unmarked numbers belong to inactive results. Activity calls are given as the source filed them. Calls come from the whole dose curve; as a rule, active = well fitted curve in the direction sought with a large enough effect; inconclusive = small, poorly fitted or top-dose-only effect, or another doubt; inactive = no such curve, though single readings can be large; an effect the other way counts as inactive or inconclusive. Positions of bridges follow the written chain, without caps; N, C: chain ends. Non-standard residues stand in square brackets, D forms with d. Residues, ends and D or L forms follow the SMILES beside them. ξ: configuration not given here. *: point of attachment. ξDab(CH2SO3H) = NC(CCNCS(=O)(=O)O)C(=O)O; Octanoyl(6-Me) = CCC(C)CCCCC(=O)*; Dab = NCC[CH](N)C(=O)O
# Columns and labels:
# Furin (Homo sapiens) = Furin (Homo sapiens) (UniProt P09958); assay: Furin counterscreen qHTS for Zika virus inhibitors (AID 1347149); note: nearly all actives have a fitted effect of over 70% in size; note: potency is the fitted concentration of half-maximal effect
# Summary of the method: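 Fluorogenic cleavage of BOC-RVRR-AMC (2 microM final, Km ~15 µM) was monitored (ex 340, em 450 nm) at 37C after 15 min RT preincubation of 5 nM furin with compounds in HEPES pH 7.0 buffer with CaCl2 and Triton X-100. Percent inhibition was fitted to a 4-parameter Hill curve.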
# [1] = Vero cells viability qHTS for Zika virus inhibitors (AID 1347167)
# Summary of the method: (§1)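 Cells seeded at 2.5 x 10^5 cells/mL in DMEM with 4% FBS and attached overnight at 37 degrees C, then exposed to compound for 24 to 48 hours. Viability read as ATP content by CellTiter Glo luminescence.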
# [2] = HepG2 cells viability qHTS for Zika virus inhibitors (AID 1347168)
# Summary of the method: as §1
# [3] = Tertiary RLuc qRT-PCR qHTS assay for Zika virus inhibitors (AID 1347169); note: top concentration of the series differs between compounds; nearly all actives have a fitted effect of over 55% in size
# Summary of the method: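 Inhibition of ZIKV-RLuc replication in Vero cells, read as Renilla luminescence 1-1.5 hrs after live-cell substrate addition, following 48-72 hrs infection at MOI 1-2 in presence of compound.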
# [4] = test system: Zika virus NS2B-NS3 protease (linked construct); assay: Confirmatory screen NINDS AMC qHTS for Zika virus inhibitors (AID 1347152);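 note: AMC fluorescence gain from cleaved Bz-Nle-KRR-AMC substrate over 15 min; top concentration of the series differs between compounds; nearly all actives have a fitted effect of over 70% in size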
# Summary of the method: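 Concentration-response confirmation used the NINDS linked protease (NS2B hydrophilic domain joined to NS3 protease domain), 1 nM, with a 15-min compound preincubation. Substrate, Nle-KRR-AMC at 10 microM, was read by UV fluorescence before and after 15 min.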
# [5] = test system: Zika virus NS2B-NS3 protease (unlinked complex); assay: Confirmatory screen GU AMC qHTS for Zika virus inhibitors (AID 1347153); note: nearly all actives have a fitted effect of over 70% in size
# Summary of the method: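 Compounds were preincubated 15 min at room temperature with 25 nM noncovalent NS2B-NS3 protease at pH 8.0; AMC substrate added at 10 microM and 15-min fluorescence gain (340/450 nm) converted to percent inhibition, fitted 4-parameter.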
# [6] = test system: Zika virus NS2B-NS3 protease (linked); assay: 384 well plate NINDS AMC confirmatory qHTS for Zika virus inhibitors (AID 1347163); note: potency is the fitted concentration of half-maximal effect; nearly all actives have a fitted effect of over 50% in size
# Summary of the method: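 Linked NS2B-NS3 protease (final 5 nM, 30 nM or 60 nM) was preincubated with compounds (final up to 1 mM) for ~15 minutes. Ac-VKTGKR-AMC substrate (final 30 microM) then reacted for 25 minutes at room temperature in the dark. Fluorescence (ex 355/em 460 nm) was normalized to no-enzyme and no-inhibitor controls.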
# [7] = test system: Zika virus NS2B-NS3 protease (linked construct); assay: 384 well plate NINDS Rhodamine confirmatory qHTS for Zika virus inhibitors (AID 1347164); note: potency is the fitted concentration of half-maximal effect; nearly all actives have a fitted effect of over 65% in size
# Summary of the method: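 Cleavage of Ac-LKRR-Rhodamine 110 (10 microM final) by linked protease (final 5, 30 or 60 nM) was followed as fluorescence at 485/538 nm after 25 min, room temperature, dark. Compounds preincubated ~15 min.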
# [8] = Confirmatory screen NINDS Rhodamine qHTS for Zika virus inhibitors (AID 1347161); note: potency is the fitted concentration of half-maximal effect; nearly all actives have a fitted effect of over 60% in size
# Summary of the method: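 Aprotinin served as in-plate control. Conditions: 25 nM linked NS2B-NS3, pH 8.0 Tris buffer, titrated compounds, 15 min preincubation and 15 min reaction with 1.5 microM Rhod110 substrate at room temperature.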
# [9] = Primary qHTS for small molecule stabilizers of the endoplasmic reticulum resident proteome: Secreted ER Calcium Modulated Protein (SERCaMP) assay (AID 1508630)
# Summary of the method: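 GLuc-SERCaMP-expressing SH-SY5Y cells, pretreated 16 h with compound, are challenged with thapsigargin to empty ER calcium stores; after 4 h, coelenterazine is added directly to the medium and luminescence is imaged.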
# [10] = molecular target: Tumor susceptibility gene 101 protein (Homo sapiens) (UniProt Q99816); assay: qHTS Assay for Iinhibitors of HIV-1 Budding by Blocking the Interaction of PTAP/TSG101: Hit Validation (AID 651600); note: nearly all actives have a fitted effect of over 70% in size
# Summary of the method: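 Measuring PTAP–Tsg101 interaction by FP: protein at 10 uM and fluorescent peptide at 50 nM (final), buffer 10 mM HEPES pH 7.5 with 0.15 M NaCl, 3 mM EDTA, 0.1 mM TCEP, 0.01% Tween 20; 20 min incubation, r.t.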
# Furin (Homo sapiens), sequence (P09958 whole entry, looked up): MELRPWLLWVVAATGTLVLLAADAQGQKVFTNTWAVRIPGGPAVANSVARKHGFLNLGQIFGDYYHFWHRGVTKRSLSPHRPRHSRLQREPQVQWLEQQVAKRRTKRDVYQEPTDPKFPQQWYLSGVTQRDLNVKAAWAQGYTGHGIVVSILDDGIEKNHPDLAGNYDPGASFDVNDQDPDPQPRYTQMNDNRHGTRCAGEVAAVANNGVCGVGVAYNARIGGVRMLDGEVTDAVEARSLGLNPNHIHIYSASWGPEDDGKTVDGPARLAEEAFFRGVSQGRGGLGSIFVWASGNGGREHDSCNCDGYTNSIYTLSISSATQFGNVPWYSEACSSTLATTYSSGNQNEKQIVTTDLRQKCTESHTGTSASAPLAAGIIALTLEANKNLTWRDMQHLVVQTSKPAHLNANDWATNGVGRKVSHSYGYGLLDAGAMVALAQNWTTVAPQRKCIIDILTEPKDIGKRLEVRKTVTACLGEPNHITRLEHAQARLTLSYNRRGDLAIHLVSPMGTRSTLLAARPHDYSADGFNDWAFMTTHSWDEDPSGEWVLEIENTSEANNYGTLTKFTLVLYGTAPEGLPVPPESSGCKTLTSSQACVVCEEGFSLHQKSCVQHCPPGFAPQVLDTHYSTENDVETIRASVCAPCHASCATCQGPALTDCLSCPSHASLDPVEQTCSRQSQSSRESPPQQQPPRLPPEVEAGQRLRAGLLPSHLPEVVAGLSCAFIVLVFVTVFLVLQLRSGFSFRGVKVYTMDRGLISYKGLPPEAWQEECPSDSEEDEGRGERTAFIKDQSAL
# Tumor susceptibility gene 101 protein (Homo sapiens), sequence (Q99816 whole entry, looked up): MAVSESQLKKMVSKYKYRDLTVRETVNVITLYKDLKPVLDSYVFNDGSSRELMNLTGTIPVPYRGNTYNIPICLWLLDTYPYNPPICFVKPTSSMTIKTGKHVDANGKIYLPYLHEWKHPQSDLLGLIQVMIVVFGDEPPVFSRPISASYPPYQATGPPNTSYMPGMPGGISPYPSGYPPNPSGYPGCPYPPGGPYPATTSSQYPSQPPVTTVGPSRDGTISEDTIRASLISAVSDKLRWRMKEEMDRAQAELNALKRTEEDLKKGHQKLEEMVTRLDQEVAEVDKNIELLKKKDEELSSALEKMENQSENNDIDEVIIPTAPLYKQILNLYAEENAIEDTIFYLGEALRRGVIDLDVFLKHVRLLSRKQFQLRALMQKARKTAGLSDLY
compound,measurement,setting,value
CCCCOc1ccc(C2C(=O)N(C3CCCCC3)CC(=O)N2C2CCCCC2)cc1 (stereo not given),Potency,Furin (Homo sapiens),inactive
same,Potency,[1],inactive
same,Potency,[2],inactive
same,Potency,[3],inactive
C[S+](=O)([O-])c1ccc(OCC2CN(Cc3ccccc3)C(=O)c3c(ccnc3-c3ccc(OCC(=O)O)cc3)O2)cc1 (stereo not given),Potency,[4],inactive
same,Potency,[5],inactive
same,Potency,[3],inactive
COc1ccc(NS(=O)(=O)c2ccc(NS(=O)(=O)c3ccc4c(c3)OCCO4)cc2)cc1,Potency,Furin (Homo sapiens),inactive
same,Potency,[6],355 µM (active)
same,Potency,[7],141 µM (active)
O=C(O)COc1ccc(-c2nccc3c2C(=O)N(Cc2cccc(C(F)(F)F)c2)CC(COc2ccc4cnccc4c2)O3)cc1 (stereo not given),Potency,Furin (Homo sapiens),62.2 µM (active)
same,Potency,[7],35.5 µM (active)
CC[C@@H](C(=O)[C@H](C)[C@@H](O)[C@H](C)CCc1ccc(C)c(O)c1C(=O)O)C1O[C@@](CC)(C2CC[C@](O)(CC)[C@H](C)O2)C[C@@H]1C (stereo not given in full),Potency,Furin (Homo sapiens),inactive
same,Potency,[8],9.84 µM (active)
same,Potency,[6],158 µM (active)
same,Potency,[7],31.6 µM (active)
same,Potency,[9],inactive
CCOC(=O)c1ccc(NC(=O)CSc2nc(-c3cccs3)cc(C(F)(F)F)c2C#N)cc1,outcome,[10],inactive
same,Potency,Furin (Homo sapiens),inactive
same,Potency,[3],inactive
CCC(C)CCCCC(=O)NC(CCNCS(=O)(=O)O)C(=O)NC(C(=O)NC(CCNCS(=O)(=O)O)C(=O)NC1CCNC(=O)C(C(C)O)NC(=O)C(CCNCS(=O)(=O)O)NC(=O)C(CCNCS(=O)(=O)O)NC(=O)C(CC(C)C)NC(=O)C(CC(C)C)NC(=O)C(CCNCS(=O)(=O)O)NC1=O)C(C)O (stereo not given) ({Octanoyl(6-Me)}-[ξDab(CH2SO3H)]T[ξDab(CH2SO3H)][Dab][ξDab(CH2SO3H)]LL[ξDab(CH2SO3H)][ξDab(CH2SO3H)]T; lactam 4-C; configuration not given here),Potency,Furin (Homo sapiens),inactive
same,Potency,[8],12.6 µM (active)
same,Potency,[6],25.1 µM (active)
same,Potency,[7],3.55 µM (active)
same,Potency,[3],inactive
